Several values for one entry are separate records, joined by “and”; a condition that tells them apart may be missing. Equal values may be shown once.

What all share (conditions): concentration: 10 µM; 24 h
Assay [1] has as its system HCC1569. Description: cell number relative to DMSO (% of DMSO); higher = more cells (less growth inhibition / toxicity). The method in brief:
(§1)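 In 384-well plates holding 800 HCC1569 or TDF cells per well in RPMI with 10% FBS, compounds were tested at 10 µM for 24 h at 37 °C in triplicate. Fixation used 3.7% formaldehyde. Staining used a rabbit anti-H1.0 antibody with an AlexaFluor 647 secondary, plus DAPI. Each value, H1.0 nuclear intensity or cell number, is a median of replicates shown as percent of the plate control, and HCC1569 values were smoothed for positional effects.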

Assay [2] relates to TDF. Described as above. A digest of the protocol:
as §1

Assay [3] has as its system HCC1569. The assay can be described thus: H1.0 immunofluorescence intensity relative to DMSO (% of DMSO); higher = stronger H1.0 induction, active = 140 or more. A digest of the protocol:
as §1

The subject of assay [4] is TDF. Description: H1.0 immunofluorescence intensity relative to DMSO (% of DMSO); higher = stronger H1.0 induction, active = 120 or more. A digest of the protocol:
as §1
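Wherever H1.0 immunofluorescence intensity relative to DMSO is given: TDF is a line of transformed human dermal fibroblasts of mesenchymal origin.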
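Wherever cell number relative to DMSO is given: TDF denotes transformed human dermal fibroblasts of mesenchymal origin.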

Consider `NC(=O)Nc1cc(-c2cccc(F)c2)sc1C(=O)NC1CCCNC1` (configuration not stated), for which the cell number in the assay on HCC1569 [1] came out at 19.9; in the assay on TDF [2], 1.8. Also, the H1.0 immunofluorescence intensity in the assay with HCC1569 [3] is 60.3 (inactive).
With `COc1ccc(CCN(C)CCCC(C#N)(c2ccc(OC)c(OC)c2)C(C)C)cc1OC` (configuration not stated) [Verapamil], the H1.0 immunofluorescence intensity in the assay on TDF [4] is 90.6 (inactive); with HCC1569 [3] it was 98.6 (inactive).
The matching figures for `COc1ccc(Cn2cc(C(=O)O)c(=O)c3ccccc32)cc1`: 98.8 (inactive) and 116 (inactive).
For `Cc1cc(Nc2ccc(NC(=O)c3ccc(Nc4ccnc5ccccc45)cc3)cc2)nc(N)n1`, the results for the cell number in the assay with HCC1569 [1] and with TDF [2] were 13.5 and 0.96, respectively. For the same molecule, the H1.0 immunofluorescence intensity in the assay on HCC1569 [3] was 83.8 (inactive).
Consider `CC(C)NCC(O)c1cc(O)cc(O)c1.CC(C)NCC(O)c1cc(O)cc(O)c1.O=S(=O)(O)O` (configuration not stated) [Metaproterenol hemisulfate], for which the cell number with HCC1569 [1] amounted to 102; in the assay on TDF [2] it was 106. Further, the H1.0 immunofluorescence intensity was 92.1 (inactive) in the assay on TDF [4] and 93.4 (inactive) with HCC1569 [3].
For the molecule `C[n+]1cc2c3c(ccc2c2ccc4cc5c(cc4c21)OCO5)OCO3.[Cl-]` [Sanguinarine chloride], the cell number with HCC1569 [1] was 15.1; in the assay with TDF [2], 0.53. Besides, in the assay with HCC1569 [3], the H1.0 immunofluorescence intensity was 178 (active).
`CC(C(=O)O)c1cccc(C(=O)c2ccccc2)c1` (configuration not stated) [Ketoprofen]: the H1.0 immunofluorescence intensity with TDF [4] is 88.8 (inactive); in the assay on HCC1569 [3], 101 (inactive).
Regarding `Cc1c(C(=O)NN2CCCCC2)nn(-c2ccc(Cl)cc2Cl)c1-c1ccc(I)cc1`, the H1.0 immunofluorescence intensity in the assay with TDF [4] is 92 (inactive); in the assay on HCC1569 [3], 96.5 (inactive).
For the molecule `CSCC[C@@H](C=O)NC(=O)[C@H](CC(C)C)NC(=O)[C@H](CC(C)C)NC(C)=O`, the results for the cell number with HCC1569 [1] and with TDF [2] were 99.2 and 95.5, respectively. Besides, the figures for the H1.0 immunofluorescence intensity with TDF [4] and in the assay with HCC1569 [3] were 96.4 (inactive) and 92.2 (inactive), respectively.
As to `O=C(NC1=CNNC1=C1N=c2ccc(CN3CCOCC3)cc2=N1)NC1CC1`, the cell number was determined as 23.5 in the assay with HCC1569 [1] and 2.95 in the assay on TDF [2]. Besides, the H1.0 immunofluorescence intensity with HCC1569 [3] is 58.9 (inactive).
In the case of `CN(C)CCCN1c2ccccc2Sc2ccc(C(F)(F)F)cc21.Cl` [Triflupromazine hydrochloride], the H1.0 immunofluorescence intensity with TDF [4] is 110 (inactive); in the assay on HCC1569 [3], 113 (inactive).
With `Clc1ccc(N/N=C(\c2ccccc2)c2ccccn2)nc1`, the figures for the cell number in the assay on HCC1569 [1] and in the assay with TDF [2] were 73.1 and 1.54, respectively. Further, the H1.0 immunofluorescence intensity in the assay on HCC1569 [3] was 111 (inactive).
As to `CC(=O)OC1CC2CCC3C(CCC4(C)C3CC([N+]3(C)CCCCC3)C4OC(C)=O)C2(C)CC1N1CCCCC1` (configuration not stated) [Vecuronium], the results for the cell number in the assay with HCC1569 [1] and in the assay with TDF [2] were 103 and 95.7, respectively. Further, the values for the H1.0 immunofluorescence intensity in the assay on TDF [4] and in the assay with HCC1569 [3] were 99.2 (inactive) and 110 (inactive), respectively.
For the molecule `CCN(CC)CCNC(=O)c1c(C)[nH]c(C=C2C(=O)Nc3ccc(Cl)cc32)c1C`, the cell number with HCC1569 [1] was found to be 22.9; with TDF [2], 1.9. Also, in the assay on HCC1569 [3], the H1.0 immunofluorescence intensity was 213 (active).
Consider `CC1(C)C(C(=O)O)N2C(=O)CC2S1(=O)=O` (configuration not stated) [Sulbactam], for which the values for the H1.0 immunofluorescence intensity in the assay with TDF [4] and in the assay on HCC1569 [3] were 95.9 (inactive) and 108 (inactive), respectively.
Consider `O=C1c2ccccc2-c2nc3nnnn3nc21` [PDK1/Akt/Flt Dual Pathway Inhibitor], for which the results for the cell number in the assay on HCC1569 [1] and in the assay on TDF [2] were 41.8 and 3.4, respectively. In addition, the H1.0 immunofluorescence intensity in the assay with HCC1569 [3] is 56.9 (inactive).
In the same order, the values of `O=S(=O)(NCc1cccc2ccccc12)c1cc(Cl)c(Oc2cccc(N3CCNCC3)c2)s1` are 8.55, 0.28 and 122 (inactive).
For `COc1ccc(CCN(C)CCCC(C#N)(c2ccc(OC)c(OC)c2)C(C)C)cc1OC.Cl` (racemic), the H1.0 immunofluorescence intensity with TDF [4] was 99.2 (inactive); in the assay with HCC1569 [3], 95.5 (inactive).
The matching figures for `C[C@H](C(=O)O)c1cccc(C(=O)c2ccccc2)c1` [(S)-(+)-Ketoprofen]: 99 (inactive) and 100 (inactive).
Regarding `CCCCCCCCCCCCCCCCCCOCC(COP(=O)([O-])OCC[N+](C)(C)C)OC` (configuration not stated), the cell number in the assay with HCC1569 [1] is 51.3 and 99.9. The H1.0 immunofluorescence intensity is 225 (active) and 85.1 (inactive) with TDF [4]; 162 (active) and 103 (inactive) in the assay with HCC1569 [3].
For `Cc1ccccc1N(C)C(=O)c1ccc(S(=O)c2nccs2)c([N+](=O)[O-])c1` (configuration not stated), the figures for the cell number in the assay with HCC1569 [1] and in the assay on TDF [2] were 9.73 and 4.15, respectively. For the same molecule, in the assay with HCC1569 [3], the H1.0 immunofluorescence intensity is 131 (inactive).
In the same order, the values of `S=C([S-])N1CCCC1.[NH4+]` [Ammonium pyrrolidinedithiocarbamate] are 87.9, 1.9 and 126 (inactive).
On to `CCC(C)(C)C(=O)OC1CC(C)C=C2C=CC(C)C(CCC3CC(O)CC(=O)O3)C21` (configuration not stated) [Simvastatin], for which the results for the H1.0 immunofluorescence intensity in the assay on TDF [4] and with HCC1569 [3] were 120 (inactive) and 106 (inactive), respectively.
As to `CCN(CC)CCCC(C)Nc1c2ccc(Cl)cc2nc2ccc(OC)cc12.Cl.Cl` (configuration not stated) [Quinacrine dihydrochloride], the results for the cell number with HCC1569 [1] and with TDF [2] were 67.6 and 4.99, respectively. Also, the H1.0 immunofluorescence intensity in the assay on HCC1569 [3] was 133 (inactive).
With `COc1cc(C(O)C(=O)O)ccc1O` (configuration not stated) [hydroxy(4-hydroxy-3-methoxyphenyl)acetic acid], the cell number worked out at 99.7 with HCC1569 [1] and 99.1 in the assay with TDF [2]. Moreover, the H1.0 immunofluorescence intensity in the assay with TDF [4] was 94.8 (inactive); in the assay with HCC1569 [3], 99.4 (inactive).
With `CCOC(=O)N1CCC(=C2c3ccc(Cl)cc3CCc3cccnc32)CC1` [Loratadine], the H1.0 immunofluorescence intensity with TDF [4] is 98.3 (inactive); with HCC1569 [3] it was 103 (inactive).

Source of the values: the supplement of paper PMC7156485.
